PubChem BioAssay (NCI)
The panel holds about 79,000 compounds, 15% with a hit somewhere; the sample as a whole holds those more often. Calls of active or inactive are those of the source. No stated cut-off is given here; in the data, active means growth inhibition above about 70%; inactive means the rest.

Experiments:
[1] = NCI Yeast Anticancer Drug Screen. Data for the rad52 strain (AID 147);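 further: 0% = growth of vehicle-treated control cultures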; conditions: S. cerevisiae rad52 mutant growth inhibition, hits give high values
Method in brief: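 Yeast strain carrying a DNA damage repair alteration was exposed to test compounds. Growth inhibition was measured relative to vehicle-treated controls.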

[2] = NCI Yeast Anticancer Drug Screen. Data for the wt1 strain (AID 149);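 further: 0% = growth of vehicle-treated wt1 cultures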; conditions: S. cerevisiae wt1 strain (SPY 50644) growth inhibition, hits give high values
Method in brief: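 Each compound is tested on wt1 yeast and the loss of growth versus vehicle gives the inhibition value.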

[3] = NCI Yeast Anticancer Drug Screen. Data for the rad50EPP+ strain (AID 151);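 further: 0% = growth of vehicle-treated control cultures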; conditions: S. cerevisiae rad50 mutant strain, hits give high values
Method in brief: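 Yeast strain carrying rad50 alteration (rad50EPP+) exposed to compounds; growth inhibition measured relative to vehicle-treated controls.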

[4] = NCI Yeast Anticancer Drug Screen. Data for the mgt1 strain (AID 153); conditions: S. cerevisiae mgt1 mutant growth inhibition, hits give high values
Method in brief: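 Yeast mgt1 strain (DNA repair/cell-cycle alteration panel) exposed to compounds; growth inhibition measured relative to vehicle-treated controls.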

[5] = NCI Yeast Anticancer Drug Screen. Data for the rad50 strain (AID 155);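 further: 0% = growth of vehicle-only cultures of the same strain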; conditions: S. cerevisiae rad50 strain growth inhibition, hits give high values
Method in brief: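 Vehicle-treated cultures provide the reference for the growth inhibition reported for compound-exposed, repair-deficient yeast.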

[6] = NCI Yeast Anticancer Drug Screen. Data for the rad14 strain (AID 159);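 further: 0% = growth of vehicle-treated control cultures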; conditions: S. cerevisiae rad14 strain growth inhibition, hits give high values
Method in brief: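 Inhibition of growth is reported for a repair-deficient yeast mutant following compound treatment, calculated relative to cultures that received vehicle.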

[7] = NCI Yeast Anticancer Drug Screen. Data for the sgs1 mgt1 strain (AID 161);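 further: 0% = growth of cultures given vehicle only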; conditions: S. cerevisiae sgs1 mgt1 strain, hits give high values
Method in brief: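 Growth of a repair-deficient yeast mutant was monitored after compound treatment and expressed as inhibition relative to vehicle-treated cultures.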

[8] = NCI Yeast Anticancer Drug Screen. Data for the CLN2oe strain (AID 163);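 further: 0% = growth of vehicle-only control cultures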; conditions: S. cerevisiae CLN2oe strain, hits give high values
Method in brief: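 Yeast cells carrying a defined cell-cycle control alteration were exposed to test compounds. Growth inhibition was scored against vehicle-treated control cultures.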

[9] = NCI Yeast Anticancer Drug Screen. Data for the cln2 rad14 strain (AID 165);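 further: 0% = growth equal to vehicle treated cultures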; conditions: S. cerevisiae cln2 rad14 strain, hits give high values
Method in brief: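 Yeast carrying cln2 and rad14 alterations (cell cycle control and DNA damage repair) were exposed to compounds. Growth inhibition was measured against vehicle-treated controls.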

[10] = NCI Yeast Anticancer Drug Screen. Data for the bub3 strain (AID 167); conditions: S. cerevisiae bub3 mutant strain, hits give high values
Method in brief: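 Mutant yeast screening strain plus compound; vehicle-treated cultures serve as the 0% inhibition reference.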

[11] = NCI Yeast Anticancer Drug Screen. Data for the wt2 strain (AID 169); conditions: S. cerevisiae wt2 strain growth inhibition, hits give high values
Method in brief: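 Yeast cells were exposed to test compounds, and growth inhibition was measured relative to vehicle-treated controls.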

[12] = NCI Yeast Anticancer Drug Screen. Data for the mlh1 strain (AID 171);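 further: 0% = growth of vehicle-treated control cultures of the same strain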; conditions: S. cerevisiae mlh1 strain growth inhibition, hits give high values
Method in brief: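 Yeast carrying a defined genetic alteration in DNA damage repair or cell cycle control were exposed to test compounds. Growth inhibition was measured relative to vehicle-treated controls.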

[13] = NCI Yeast Anticancer Drug Screen. Data for the sgs1 strain (AID 173);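 further: 0% = growth of vehicle-only control cultures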; conditions: S. cerevisiae sgs1 mutant, hits give high values
Method in brief: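 Yeast mutant strains carrying defined defects in DNA damage repair or cell cycle control were exposed to test compounds. Growth inhibition was scored against vehicle-treated controls.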

[14] = NCI Yeast Anticancer Drug Screen. Data for the mlh1 rad18 strain (AID 175); conditions: S. cerevisiae mlh1 rad18 strain growth inhibition, hits give high values
Method in brief: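 Growth inhibition of the yeast strain was measured after compound exposure and expressed relative to vehicle-treated controls. The strain carries defined defects in DNA damage repair.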

[15] = NCI Yeast Anticancer Drug Screen. Data for the rad18 strain (AID 177); conditions: S. cerevisiae rad18 mutant growth inhibition, hits give high values
Method in brief: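 Yeast carrying a defined DNA damage repair alteration were exposed to compounds. Growth inhibition was expressed relative to vehicle-treated controls.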

[16] = NCI Yeast Anticancer Drug Screen. Data for the mec2-1 strain (AID 157); conditions: S. cerevisiae mec2-1 strain, hits give high values
Method in brief: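 mec2-1 yeast strain, carrying an alteration in DNA damage repair or cell cycle control, was exposed to compounds; growth inhibition was measured relative to vehicle-treated controls.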

[17] = at 5.0 µM (retest, dose inferred, filed as 0.5)
[18] = at 50.0 µM (retest, dose inferred, filed as 5.0)

Measured: growth inhibition

Cc1ccc(CNc2ccc(Br)cc2)cc1
active: [1]; at 100.0 µM 88% | [2]; at 100.0 µM 82% | [4]; at 100.0 µM 92% | [5]; [18] 89% | [5]; at 100.0 µM 82% | [6]; at 33.0 µM 71% | [6]; at 100.0 µM 92% | [7]; [18] 94% | [8]; at 100.0 µM 81% | [9]; [18] 97% | [10]; [18] 94% | [10]; at 100.0 µM 91% | [11]; at 100.0 µM 87% | [12]; at 100.0 µM 85% | [13]; at 100.0 µM 72% | [14]; [18] 77% | [15]; at 100.0 µM 77%
inactive: [1]; at 1.2 µM 5% | [1]; at 3.7 µM 7% | [1]; at 11.0 µM 18% | [1]; at 33.0 µM 66% | [2]; at 1.2 µM -29% | [2]; at 3.7 µM -28% | [2]; at 11.0 µM -27% | [2]; at 33.0 µM 24% | [3]; at 1.2 µM -10% | [3]; at 3.7 µM -11% | [3]; at 11.0 µM -4% | [3]; at 33.0 µM 14% | [3]; at 100.0 µM 64% | [4]; at 1.2 µM 16% | [4]; at 3.7 µM 12% | [4]; at 11.0 µM 27% | [4]; at 33.0 µM 69% | [5]; at 1.2 µM 17% | [5]; at 3.7 µM 6% | [5]; [17] 61% | [5]; at 11.0 µM 16% | [5]; at 33.0 µM 67% | [5]; at 50.0 µM 62.8% | [6]; at 1.2 µM -17% | [6]; at 3.7 µM -18% | [6]; at 11.0 µM -2% | [7]; [17] -19% | [8]; at 1.2 µM -9% | [8]; at 3.7 µM 11% | [8]; at 11.0 µM 6% | [8]; at 33.0 µM 34% | [9]; [17] 61% | [10]; at 1.2 µM -7% | [10]; at 3.7 µM 11% | [10]; [17] 32% | [10]; at 11.0 µM 26% | [10]; at 33.0 µM 63% | [11]; at 1.2 µM -31% | [11]; at 3.7 µM -30% | [11]; at 11.0 µM -13% | [11]; at 33.0 µM 35% | [12]; at 1.2 µM -32% | [12]; at 3.7 µM -31% | [12]; at 11.0 µM -21% | [12]; at 33.0 µM 40% | [13]; at 1.2 µM -17% | [13]; at 3.7 µM -17% | [13]; at 11.0 µM -15% | [13]; at 33.0 µM 34% | [14]; [17] 28% | [14]; at 50.0 µM 60.2% | [15]; at 1.2 µM -6% | [15]; at 3.7 µM -15% | [15]; at 11.0 µM -7% | [15]; at 33.0 µM 49%

Cc1ccc(I)cc1N=C=S
active: [1]; at 33.0 µM 82% | [1]; at 100.0 µM 99% | [2]; at 33.0 µM 74% | [2]; at 100.0 µM 99% | [3]; at 33.0 µM 96% | [3]; at 100.0 µM 99% | [4]; at 33.0 µM 96% | [4]; at 100.0 µM 99% | [5]; at 33.0 µM 94% | [5]; at 50.0 µM 79.1% | [5]; at 100.0 µM 99% | [16]; at 33.0 µM 82% | [16]; at 100.0 µM 99% | [6]; at 33.0 µM 94% | [6]; at 100.0 µM 99% | [7]; [18] 100% | [8]; at 100.0 µM 98% | [9]; [18] 100% | [10]; at 33.0 µM 96% | [10]; [18] 100% | [10]; at 100.0 µM 99% | [11]; at 33.0 µM 82% | [11]; at 100.0 µM 99% | [12]; at 33.0 µM 93% | [12]; at 100.0 µM 99% | [13]; at 33.0 µM 83% | [13]; at 100.0 µM 99% | [15]; at 33.0 µM 86% | [15]; at 100.0 µM 99%
inactive: [1]; at 1.2 µM -5% | [1]; at 3.7 µM 6% | [1]; at 11.0 µM 22% | [2]; at 1.2 µM -12% | [2]; at 3.7 µM -14% | [2]; at 11.0 µM -9% | [3]; at 1.2 µM 15% | [3]; at 3.7 µM 36% | [3]; at 11.0 µM 63% | [4]; at 1.2 µM 31% | [4]; at 3.7 µM 44% | [4]; at 11.0 µM 53% | [5]; at 1.2 µM 8% | [5]; at 3.7 µM 6% | [5]; [17] 32% | [5]; at 11.0 µM 25% | [5]; [18] 62% | [16]; at 1.2 µM -4% | [16]; at 3.7 µM 8% | [16]; [17] 48% | [16]; at 11.0 µM 8% | [16]; [18] 62% | [16]; at 50.0 µM 56.9% | [6]; at 1.2 µM -11% | [6]; at 3.7 µM -10% | [6]; at 11.0 µM 11% | [7]; [17] 0% | [8]; at 1.2 µM -2% | [8]; at 3.7 µM 6% | [8]; at 11.0 µM 10% | [8]; at 33.0 µM 68% | [9]; [17] 52% | [10]; at 1.2 µM 7% | [10]; at 3.7 µM 28% | [10]; [17] 7% | [10]; at 11.0 µM 37% | [11]; at 1.2 µM -21% | [11]; at 3.7 µM -12% | [11]; at 11.0 µM 4% | [12]; at 1.2 µM 28% | [12]; at 3.7 µM 28% | [12]; at 11.0 µM 44% | [13]; at 1.2 µM 6% | [13]; at 3.7 µM 2% | [13]; at 11.0 µM 18% | [15]; at 1.2 µM 10% | [15]; at 3.7 µM 24% | [15]; at 11.0 µM 41%

NNC(=S)Nc1cccc2ccccc12
inactive: [1]; at 1.2 µM -10% | [1]; at 3.7 µM -35% | [1]; at 11.0 µM -29% | [1]; at 33.0 µM 8% | [1]; at 100.0 µM 20% | [2]; at 1.2 µM -21% | [2]; at 3.7 µM -17% | [2]; at 11.0 µM -24% | [2]; at 33.0 µM -7% | [2]; at 100.0 µM 7% | [3]; at 1.2 µM -48% | [3]; at 3.7 µM -52% | [3]; at 11.0 µM -54% | [3]; at 33.0 µM -45% | [3]; at 100.0 µM 4% | [4]; at 1.2 µM -16% | [4]; at 3.7 µM -45% | [4]; at 11.0 µM -23% | [4]; at 33.0 µM -7% | [4]; at 100.0 µM 60% | [5]; at 1.2 µM -31% | [5]; at 3.7 µM -26% | [5]; [17] 45% | [5]; at 11.0 µM -31% | [5]; at 33.0 µM -6% | [5]; [18] 35% | [5]; at 50.0 µM 23.6% | [5]; at 100.0 µM 43% | [16]; at 1.2 µM -16% | [16]; at 3.7 µM -41%
